# Experimental data reported in publication PMC7862700, “An all-to-all approach to the identification of sequence-specific readers for epigenetic DNA modifications on cytosine”.
# Tests used:
# Assay in all cases: DAPPL (digital affinity profiling via proximity ligation, sequencing); 10 mM Tris-HCl pH 7.5, 50 mM NaCl, 1 mM DTT, 4% glycerol, room temperature, 30 min; GST-TFs on glutathione beads, 16-mer random dsDNA library, 0.1% formaldehyde crosslink after washing; high values mean tight binding
# FEV = molecular target: T1, FEV (Homo sapiens, UniProt Q99581 1-238); conditions: protein: recombinant; tags: N-terminal GST; dsDNA, one strand shown
# T1 sequence: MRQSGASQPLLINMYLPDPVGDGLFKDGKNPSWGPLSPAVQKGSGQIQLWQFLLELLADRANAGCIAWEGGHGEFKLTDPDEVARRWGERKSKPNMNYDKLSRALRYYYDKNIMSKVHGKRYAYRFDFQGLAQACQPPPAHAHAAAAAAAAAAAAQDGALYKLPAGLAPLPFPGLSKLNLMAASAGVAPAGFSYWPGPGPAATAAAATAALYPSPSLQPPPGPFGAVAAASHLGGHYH
# How it was run: (§1)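 In yeast, human transcription factors were expressed with a GST fusion, then pulled down on glutathione beads and given DNA barcodes. Pooled with a tag-only sample, they were exposed to 200 nmole of a 16-mer random double-stranded DNA library (Tris/NaCl/DTT/glycerol buffer, room temperature, 30 min), washed, crosslinked with 0.1% formaldehyde, proximity-ligated using BsaI/T4 ligase for 1 h at 37 °C, PCR-amplified and read on an Illumina NextSeq500. Each hexamer's frequency of reads for a factor, divided by the matching frequency for the tag-only sample, gives the binding signal.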
# ETV5 = ETV5 (Homo sapiens, UniProt P41161 1-510); conditions: protein: recombinant; tags: N-terminal GST; dsDNA, one strand shown
# How it was run: as §1
# HSF1 = HSF1 (Homo sapiens, UniProt Q00613 1-529); conditions: protein: recombinant; tags: N-terminal GST; chain copies: 3; dsDNA, one strand shown
# How it was run: as §1
# SPIC = molecular target: T2, SPIC (Homo sapiens, UniProt Q8N5J4 1-248); conditions: protein: recombinant; tags: N-terminal GST; dsDNA, one strand shown
# T2 sequence: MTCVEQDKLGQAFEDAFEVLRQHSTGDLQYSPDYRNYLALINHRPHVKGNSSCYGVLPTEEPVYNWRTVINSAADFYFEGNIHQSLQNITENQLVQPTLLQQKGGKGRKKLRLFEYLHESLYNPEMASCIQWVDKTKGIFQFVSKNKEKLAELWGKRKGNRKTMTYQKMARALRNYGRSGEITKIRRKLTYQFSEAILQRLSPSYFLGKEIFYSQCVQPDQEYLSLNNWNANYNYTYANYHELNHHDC
# How it was run: as §1
# ELF4 = ELF4 (Homo sapiens, UniProt Q99607 1-663); conditions: protein: recombinant; tags: N-terminal GST; dsDNA, one strand shown
# How it was run: as §1
# ELK4 = molecular target: T3, ELK4 (Homo sapiens, UniProt P28324-2 1-405); conditions: protein: recombinant; tags: N-terminal GST; dsDNA, one strand shown
# T3 sequence: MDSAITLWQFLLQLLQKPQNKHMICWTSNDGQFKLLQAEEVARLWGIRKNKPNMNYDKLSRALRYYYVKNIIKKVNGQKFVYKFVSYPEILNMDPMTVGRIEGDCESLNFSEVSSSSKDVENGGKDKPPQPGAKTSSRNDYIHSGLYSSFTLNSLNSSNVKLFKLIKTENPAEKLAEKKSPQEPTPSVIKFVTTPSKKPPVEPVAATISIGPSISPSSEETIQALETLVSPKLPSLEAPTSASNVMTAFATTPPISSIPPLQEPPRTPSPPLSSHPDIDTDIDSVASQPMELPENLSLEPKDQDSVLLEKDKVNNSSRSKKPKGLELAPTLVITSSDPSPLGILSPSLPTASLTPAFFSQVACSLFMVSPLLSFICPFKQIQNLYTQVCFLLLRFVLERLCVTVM
# How it was run: as §1
# ETV2 = molecular target: T4, ETV2 (Homo sapiens, UniProt O00321 1-342); conditions: protein: recombinant; tags: N-terminal GST; dsDNA, one strand shown
# T4 sequence: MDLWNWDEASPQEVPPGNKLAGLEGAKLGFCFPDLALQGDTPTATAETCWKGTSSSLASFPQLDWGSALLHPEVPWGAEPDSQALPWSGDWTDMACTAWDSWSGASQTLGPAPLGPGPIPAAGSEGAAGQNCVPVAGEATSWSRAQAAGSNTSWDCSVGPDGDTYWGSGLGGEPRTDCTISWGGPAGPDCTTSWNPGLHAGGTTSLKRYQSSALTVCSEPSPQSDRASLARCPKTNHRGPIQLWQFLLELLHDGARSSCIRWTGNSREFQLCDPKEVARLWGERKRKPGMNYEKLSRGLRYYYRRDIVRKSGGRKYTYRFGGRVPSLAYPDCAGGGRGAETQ
# How it was run: as §1
# ELF3 = molecular target: T5, ELF3 (Homo sapiens, UniProt P78545 1-371); conditions: protein: recombinant; tags: N-terminal GST; dsDNA, one strand shown
# T5 sequence: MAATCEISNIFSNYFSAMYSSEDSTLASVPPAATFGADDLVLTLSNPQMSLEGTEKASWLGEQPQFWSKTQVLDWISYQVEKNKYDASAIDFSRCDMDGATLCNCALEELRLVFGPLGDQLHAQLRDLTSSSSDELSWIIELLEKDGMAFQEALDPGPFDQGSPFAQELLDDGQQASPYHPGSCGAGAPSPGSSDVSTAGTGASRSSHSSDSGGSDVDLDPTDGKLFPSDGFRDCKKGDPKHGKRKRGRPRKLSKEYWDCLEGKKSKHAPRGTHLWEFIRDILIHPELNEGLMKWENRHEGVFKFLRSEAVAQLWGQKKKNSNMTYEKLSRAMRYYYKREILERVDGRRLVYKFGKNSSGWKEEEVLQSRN
# How it was run: as §1
# CRX = CRX (Homo sapiens, UniProt O43186 1-299); conditions: protein: recombinant; tags: N-terminal GST; dsDNA, one strand shown
# How it was run: as §1
# ETV1 = ETV1 (Homo sapiens, UniProt P50549 1-477); conditions: protein: recombinant; tags: N-terminal GST; dsDNA, one strand shown
# How it was run: as §1
# ERF = molecular target: T6, ERF (Homo sapiens, UniProt P50548 1-548); conditions: protein: recombinant; tags: N-terminal GST; dsDNA, one strand shown
# T6 sequence: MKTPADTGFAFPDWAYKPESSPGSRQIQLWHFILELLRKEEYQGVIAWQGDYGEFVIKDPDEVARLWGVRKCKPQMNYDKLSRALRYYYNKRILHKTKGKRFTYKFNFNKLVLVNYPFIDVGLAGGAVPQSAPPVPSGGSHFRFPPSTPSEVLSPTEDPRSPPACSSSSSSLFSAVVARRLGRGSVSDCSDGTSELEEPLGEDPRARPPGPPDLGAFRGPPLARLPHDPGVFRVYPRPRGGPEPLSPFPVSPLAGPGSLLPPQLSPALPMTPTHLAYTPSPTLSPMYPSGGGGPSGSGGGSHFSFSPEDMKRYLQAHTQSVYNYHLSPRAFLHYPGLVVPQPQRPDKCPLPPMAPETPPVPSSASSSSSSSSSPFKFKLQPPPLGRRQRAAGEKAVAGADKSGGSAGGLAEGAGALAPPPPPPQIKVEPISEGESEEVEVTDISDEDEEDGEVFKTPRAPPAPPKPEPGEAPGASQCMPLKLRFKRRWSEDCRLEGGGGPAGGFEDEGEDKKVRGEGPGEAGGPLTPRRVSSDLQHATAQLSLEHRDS
# How it was run: as §1
# ETV3L = molecular target: T7, ETV3L (Homo sapiens, UniProt Q6ZN32 1-361); conditions: protein: recombinant; tags: N-terminal GST; dsDNA, one strand shown
# T7 sequence: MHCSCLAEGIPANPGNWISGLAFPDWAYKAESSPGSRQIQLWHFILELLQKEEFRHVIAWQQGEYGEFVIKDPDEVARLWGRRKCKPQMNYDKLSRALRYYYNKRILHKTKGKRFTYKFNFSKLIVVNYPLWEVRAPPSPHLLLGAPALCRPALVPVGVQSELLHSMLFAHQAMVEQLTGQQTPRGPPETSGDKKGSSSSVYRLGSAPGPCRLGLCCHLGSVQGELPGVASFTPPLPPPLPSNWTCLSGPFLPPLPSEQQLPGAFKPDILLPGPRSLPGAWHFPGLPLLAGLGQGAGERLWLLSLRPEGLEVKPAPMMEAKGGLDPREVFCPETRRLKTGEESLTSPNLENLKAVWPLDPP
# How it was run: as §1
# ETS2 = molecular target: T8, ETS2 (Homo sapiens, UniProt P15036 1-469); conditions: protein: recombinant; tags: N-terminal GST; dsDNA, one strand shown
# T8 sequence: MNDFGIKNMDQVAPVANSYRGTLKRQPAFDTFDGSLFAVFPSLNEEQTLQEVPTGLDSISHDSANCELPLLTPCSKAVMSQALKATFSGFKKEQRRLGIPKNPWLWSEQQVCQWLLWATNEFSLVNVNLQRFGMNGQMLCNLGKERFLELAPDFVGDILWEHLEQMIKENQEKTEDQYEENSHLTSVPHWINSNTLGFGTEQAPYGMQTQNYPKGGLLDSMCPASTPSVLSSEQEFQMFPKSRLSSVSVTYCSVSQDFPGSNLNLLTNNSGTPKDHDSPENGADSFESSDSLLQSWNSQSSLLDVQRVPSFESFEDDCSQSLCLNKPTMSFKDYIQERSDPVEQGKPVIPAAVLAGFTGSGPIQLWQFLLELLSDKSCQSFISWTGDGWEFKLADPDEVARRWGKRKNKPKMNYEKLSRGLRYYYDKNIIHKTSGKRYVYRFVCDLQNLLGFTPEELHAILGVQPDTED
# How it was run: as §1
# SPDEF = molecular target: T9, SPDEF (Homo sapiens, UniProt O95238 1-335); conditions: protein: recombinant; tags: N-terminal GST; dsDNA, one strand shown
# T9 sequence: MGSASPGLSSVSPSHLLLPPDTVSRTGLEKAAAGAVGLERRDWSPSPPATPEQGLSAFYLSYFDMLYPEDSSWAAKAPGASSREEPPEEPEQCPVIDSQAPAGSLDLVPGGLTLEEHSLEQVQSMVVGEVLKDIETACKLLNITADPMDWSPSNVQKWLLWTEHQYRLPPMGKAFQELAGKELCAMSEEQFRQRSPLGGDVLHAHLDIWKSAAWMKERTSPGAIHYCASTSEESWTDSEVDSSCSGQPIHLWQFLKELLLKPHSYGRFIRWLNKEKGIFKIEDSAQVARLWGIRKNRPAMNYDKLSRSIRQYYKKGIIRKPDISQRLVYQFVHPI
# How it was run: as §1
# ETV7 = molecular target: T10, ETV7 (Homo sapiens, UniProt Q9Y603 1-341); conditions: protein: recombinant; tags: N-terminal GST; dsDNA, one strand shown
# T10 sequence: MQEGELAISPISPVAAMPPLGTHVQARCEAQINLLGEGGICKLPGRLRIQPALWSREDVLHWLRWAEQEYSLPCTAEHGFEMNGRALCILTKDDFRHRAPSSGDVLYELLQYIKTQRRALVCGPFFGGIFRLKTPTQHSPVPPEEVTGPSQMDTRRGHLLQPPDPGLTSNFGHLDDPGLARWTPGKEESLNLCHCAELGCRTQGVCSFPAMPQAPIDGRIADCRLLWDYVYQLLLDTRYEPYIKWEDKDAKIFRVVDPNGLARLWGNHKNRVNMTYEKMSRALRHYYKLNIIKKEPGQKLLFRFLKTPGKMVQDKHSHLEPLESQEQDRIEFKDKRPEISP
# How it was run: as §1
# ELF5 = molecular target: T11, ELF5 (Homo sapiens, UniProt Q9UKW6-2 1-255); conditions: protein: recombinant; tags: N-terminal GST; dsDNA, one strand shown
# T11 sequence: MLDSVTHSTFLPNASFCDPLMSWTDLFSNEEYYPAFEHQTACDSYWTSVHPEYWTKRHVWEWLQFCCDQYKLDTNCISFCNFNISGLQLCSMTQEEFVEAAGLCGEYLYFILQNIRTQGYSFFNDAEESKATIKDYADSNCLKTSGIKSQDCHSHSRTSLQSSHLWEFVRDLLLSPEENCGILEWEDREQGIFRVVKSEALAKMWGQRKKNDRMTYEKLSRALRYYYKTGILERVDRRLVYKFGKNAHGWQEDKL
# How it was run: as §1
# ETV3 = molecular target: T12, ETV3 (Homo sapiens, UniProt P41162-2 1-143); conditions: protein: recombinant; tags: N-terminal GST; dsDNA, one strand shown
# T12 sequence: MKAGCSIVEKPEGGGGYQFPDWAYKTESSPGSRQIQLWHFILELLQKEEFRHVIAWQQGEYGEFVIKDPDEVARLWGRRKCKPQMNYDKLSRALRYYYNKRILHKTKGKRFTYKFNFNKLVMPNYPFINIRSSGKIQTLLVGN
# How it was run: as §1
# ETV6 = ETV6 (Homo sapiens, UniProt P41212 1-452); conditions: protein: recombinant; tags: N-terminal GST; dsDNA, one strand shown
# How it was run: as §1
# Sequence of ETV6 (P41212 whole entry): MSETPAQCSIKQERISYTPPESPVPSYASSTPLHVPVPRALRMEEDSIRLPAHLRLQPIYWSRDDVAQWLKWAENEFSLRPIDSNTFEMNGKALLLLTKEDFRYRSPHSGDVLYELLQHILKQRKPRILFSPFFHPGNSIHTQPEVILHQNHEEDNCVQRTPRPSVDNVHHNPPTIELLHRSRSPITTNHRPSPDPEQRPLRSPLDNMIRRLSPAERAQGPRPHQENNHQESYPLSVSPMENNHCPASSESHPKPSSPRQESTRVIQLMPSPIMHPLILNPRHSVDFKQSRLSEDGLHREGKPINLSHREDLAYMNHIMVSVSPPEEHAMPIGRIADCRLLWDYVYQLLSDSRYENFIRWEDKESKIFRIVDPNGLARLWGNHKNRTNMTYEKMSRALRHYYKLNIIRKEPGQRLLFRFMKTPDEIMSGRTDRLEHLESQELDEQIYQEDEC
# Sequence of ETV1 (P50549 whole entry): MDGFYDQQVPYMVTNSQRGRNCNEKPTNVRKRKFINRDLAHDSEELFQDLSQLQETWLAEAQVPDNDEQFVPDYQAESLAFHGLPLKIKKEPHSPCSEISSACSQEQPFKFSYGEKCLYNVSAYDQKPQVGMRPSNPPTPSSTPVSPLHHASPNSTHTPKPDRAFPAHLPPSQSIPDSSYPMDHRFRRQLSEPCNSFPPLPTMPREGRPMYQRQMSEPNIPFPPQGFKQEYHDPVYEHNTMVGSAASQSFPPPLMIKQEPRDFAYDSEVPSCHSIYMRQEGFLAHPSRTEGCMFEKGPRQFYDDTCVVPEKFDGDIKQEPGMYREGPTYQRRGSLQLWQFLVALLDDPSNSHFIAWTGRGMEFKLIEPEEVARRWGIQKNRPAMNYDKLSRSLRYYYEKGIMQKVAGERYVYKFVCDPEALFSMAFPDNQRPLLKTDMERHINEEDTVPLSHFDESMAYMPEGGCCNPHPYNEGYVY
# Sequence of HSF1 (Q00613 whole entry): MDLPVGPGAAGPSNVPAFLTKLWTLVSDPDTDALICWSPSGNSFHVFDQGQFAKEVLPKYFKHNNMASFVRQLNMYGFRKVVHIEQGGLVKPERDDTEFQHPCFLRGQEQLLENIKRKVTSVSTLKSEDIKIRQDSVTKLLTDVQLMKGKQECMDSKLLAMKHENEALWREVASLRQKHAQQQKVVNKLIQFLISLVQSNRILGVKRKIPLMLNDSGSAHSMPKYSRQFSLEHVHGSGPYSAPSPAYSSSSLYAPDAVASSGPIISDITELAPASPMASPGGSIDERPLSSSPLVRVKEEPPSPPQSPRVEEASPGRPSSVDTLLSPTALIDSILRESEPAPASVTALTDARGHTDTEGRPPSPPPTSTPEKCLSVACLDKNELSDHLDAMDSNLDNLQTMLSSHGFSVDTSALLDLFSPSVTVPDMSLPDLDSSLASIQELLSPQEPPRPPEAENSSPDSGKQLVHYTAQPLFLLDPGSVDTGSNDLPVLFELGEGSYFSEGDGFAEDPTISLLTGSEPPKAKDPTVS
# Sequence of ETV5 (P41161 whole entry): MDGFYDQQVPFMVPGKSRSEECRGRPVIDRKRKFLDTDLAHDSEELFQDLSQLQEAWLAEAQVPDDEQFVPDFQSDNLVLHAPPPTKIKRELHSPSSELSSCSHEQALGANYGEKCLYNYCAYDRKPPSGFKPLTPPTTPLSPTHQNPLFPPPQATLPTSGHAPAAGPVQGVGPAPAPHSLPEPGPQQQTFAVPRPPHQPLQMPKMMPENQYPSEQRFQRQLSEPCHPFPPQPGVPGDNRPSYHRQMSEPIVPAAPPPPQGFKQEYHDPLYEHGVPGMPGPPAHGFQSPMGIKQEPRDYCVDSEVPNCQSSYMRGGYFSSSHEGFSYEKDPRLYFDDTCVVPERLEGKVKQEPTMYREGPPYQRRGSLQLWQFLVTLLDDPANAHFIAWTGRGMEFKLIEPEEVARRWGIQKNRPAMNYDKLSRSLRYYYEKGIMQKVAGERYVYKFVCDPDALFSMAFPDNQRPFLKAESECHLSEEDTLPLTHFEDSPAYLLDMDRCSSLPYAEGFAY
# Sequence of ELF4 (Q99607 whole entry): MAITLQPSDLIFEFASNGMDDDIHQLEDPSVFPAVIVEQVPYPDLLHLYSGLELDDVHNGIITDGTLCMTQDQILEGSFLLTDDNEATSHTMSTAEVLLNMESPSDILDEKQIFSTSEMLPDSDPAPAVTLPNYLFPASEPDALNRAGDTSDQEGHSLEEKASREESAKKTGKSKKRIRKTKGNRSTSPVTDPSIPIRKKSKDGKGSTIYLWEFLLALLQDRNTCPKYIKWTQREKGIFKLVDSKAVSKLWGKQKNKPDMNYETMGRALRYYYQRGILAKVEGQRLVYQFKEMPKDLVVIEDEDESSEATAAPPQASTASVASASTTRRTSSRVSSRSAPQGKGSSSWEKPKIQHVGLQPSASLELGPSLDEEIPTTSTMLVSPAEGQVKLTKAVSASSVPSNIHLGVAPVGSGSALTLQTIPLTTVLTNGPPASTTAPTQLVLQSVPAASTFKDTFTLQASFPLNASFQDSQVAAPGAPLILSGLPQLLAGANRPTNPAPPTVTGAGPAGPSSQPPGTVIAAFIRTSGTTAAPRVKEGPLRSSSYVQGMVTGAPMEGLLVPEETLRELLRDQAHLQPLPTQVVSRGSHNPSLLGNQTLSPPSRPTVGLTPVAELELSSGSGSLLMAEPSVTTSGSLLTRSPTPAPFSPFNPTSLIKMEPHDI
# Sequence of CRX (O43186 whole entry): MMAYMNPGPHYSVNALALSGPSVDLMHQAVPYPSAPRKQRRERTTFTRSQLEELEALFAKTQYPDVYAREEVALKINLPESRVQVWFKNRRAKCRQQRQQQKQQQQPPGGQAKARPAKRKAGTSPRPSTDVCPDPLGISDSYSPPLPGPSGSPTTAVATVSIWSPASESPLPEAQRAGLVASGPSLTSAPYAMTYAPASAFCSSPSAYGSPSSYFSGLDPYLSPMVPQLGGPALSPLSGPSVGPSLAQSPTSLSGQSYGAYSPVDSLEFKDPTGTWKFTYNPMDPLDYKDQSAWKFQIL
sequence,measurement,setting,value
CAACTC,binding signal,FEV,"1.23 fold enrichment (6-mer frequency, TF over GST control)"
same,binding signal,ETV5,"1.22 fold enrichment (6-mer frequency, TF over GST control)"
same,binding signal,HSF1,"1.12 fold enrichment (6-mer frequency, TF over GST control)"
same,binding signal,SPIC,"1.33 fold enrichment (6-mer frequency, TF over GST control)"
same,binding signal,ELF4,"1.27 fold enrichment (6-mer frequency, TF over GST control)"
same,binding signal,ELK4,"1.2 fold enrichment (6-mer frequency, TF over GST control)"
same,binding signal,ETV2,"1.3 fold enrichment (6-mer frequency, TF over GST control)"
same,binding signal,ELF3,"1.24 fold enrichment (6-mer frequency, TF over GST control)"
same,binding signal,CRX,"1.01 fold enrichment (6-mer frequency, TF over GST control)"
same,binding signal,ETV1,"1.18 fold enrichment (6-mer frequency, TF over GST control)"
same,binding signal,ERF,"1.26 fold enrichment (6-mer frequency, TF over GST control)"
same,binding signal,ETV3L,"1.22 fold enrichment (6-mer frequency, TF over GST control)"
same,binding signal,ETS2,"1.26 fold enrichment (6-mer frequency, TF over GST control)"
same,binding signal,SPDEF,"1.36 fold enrichment (6-mer frequency, TF over GST control)"
same,binding signal,ETV7,"1.12 fold enrichment (6-mer frequency, TF over GST control)"
same,binding signal,ELF5,"1.16 fold enrichment (6-mer frequency, TF over GST control)"
same,binding signal,ETV3,"1.31 fold enrichment (6-mer frequency, TF over GST control)"
same,binding signal,ETV6,"1.29 fold enrichment (6-mer frequency, TF over GST control)"
